# Screening results (PubChem)
# HCMV antiviral = qHTS Assay for inhibitors of the human cytomegalovirus (HCMV); AID 1259415, 2018; activity change, negative = inhibition, % at 57.5 µM; 4.5% of 410,000 active; HFF cells, HCMV-luciferase reporter, 72 h; stronger effect = lower value; in the data active means activity change below about -60%; inconclusive means no clear call, values can overlap the other calls; inactive means above about -39%
#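 Inhibition of viral replication was scored as loss of reporter luminescence in HFFs infected with HCMV-luciferase (MOI 1 PFU/cell) for 72 h; compounds tested at 2 doses, normalized to buffer and Salinomycin controls.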
# Marburg entry inh = qHTS for inhibitors of binding or entry into cells for Marburg Virus. Marburg virus pseudotyped entry inhibition, cell reporter. Potency, µM (doses to about 37.8 µM), inactives show at the top dose activity change, negative = inhibition, actives largely listed as inhibitors. 1.8% of 300,000 active. AID 540276, 2011; calls by dose curve; tested in HEK293 cells; further: potency means the concentration at half of the fitted maximal effect
# Lassa entry inh = qHTS for Inhibitors of binding or entry into cells for Lassa Virus | Lassa virus pseudotype entry inhibition, cell reporter | Potency, µM (doses to about 37.9 µM), for the others: top-dose activity change, negative = inhibition, usual class: inhibitors | AID 540256, 2011 | 1.2% of 300,000 active; calls by dose curve; tested in HEK293 cells; further: potency means the concentration at half of the fitted maximal effect; nearly all actives have a fitted effect of over 50% in size
# FMDV antiviral = High Throughput Screening for Foot and Mouth Disease Virus Antivirals; FMDV antiviral cell-based qHTS; Potency, µM (top dose mostly 57.9 µM), for inactives: at the highest dose activity change, negative = inhibition, hits mostly inhibitors; 1.2% of 410,000 active; AID 1159524, 2015; calls by dose curve; tested in HEK293T cells; further: read-out not given here; potency means the concentration at half of the fitted maximal effect; nearly all actives have a fitted effect of over 45% in size
# An asterisk follows results filed as active; u = inconclusive; x = not tested or not shown; [ ] = another dose, or the depositor's remark. In the library only some 6.2% were active in any assay of this set; here they are far more common. On the % scale 0 is the no-effect control and ±100 the full control effect.
SMILES,HCMV antiviral,Marburg entry inh,Lassa entry inh,FMDV antiviral
COCCn1c(SCCOc2ccccc2)nc2ccccc2c1=O,-18.2,u,-8.1%,25.1µM*
COC(=O)C[C@H](NC(=O)Cn1cnc(C(=O)Nc2ccc(C)c(C)c2)n1)C(=O)OC,-65.1*,1.9%,x,38.2%
COc1ccccc1C(=O)NC1CCN(C(=S)NCCc2ccccc2)CC1,-36.1,u,u,-21.7%
O=C(Nc1ccccc1F)c1ccc2c(Cl)c3c(nc2c1)CCC3,-86.5*,u,u,10µM*
Cn1c(NC(=O)C[n+]2cc(-c3ccc(Cl)cc3)n3c2CCC3)cc(=O)n(C)c1=O,-77.0*,-16.4%,5.3%,4.5%
COc1ccccc1C(=O)Nc1ccc2nc(SCC(=O)N(C)c3ccccc3)sc2c1,-65.2*,u,u,u
COc1cc(NS(=O)(=O)c2cc(Br)cc3c2N(C(=O)C2CC2)CC3)cc(OC)c1,30.8,x,3.55µM*,-91.7%
COc1cc(CO)ccc1OCc1nnnn1-c1ccc(C)cc1,-63.4*,14.5%,0.3%,-8.7%
Cc1cc(N2CCCC2)ccc1NC(=O)COc1cccc(C(F)(F)F)c1,-69.8*,x,x,4.1%
COc1cccc(CNC(=O)N2CCN(S(=O)(=O)c3ccc(Cl)cc3)CC2)c1,-60.7*,-8.8%[46.1 µM],18.1%[46.1 µM],12.2%
COC(=O)C1=C(C)N(Cc2ccc(C)cc2)C(=O)/C1=C\c1ccc(O)c(OC)c1,118.8,u,u,u
Cc1cc(Cl)ccc1OCC(=O)NCc1ccncc1,29.3,-15.4%,17.5%,x
CCN(CC)S(=O)(=O)c1cccc2cccnc12,12.6,2.2%,-11.5%,14.6%
CCN(CC)CCNC(=O)c1cc2c(=O)n(CC)c3ccccc3c2s1,38.8,-15.8%[46.1 µM],3.4%[46.1 µM],2.1%
CCN(CCCNC(=O)c1cc2c(=O)[nH]c3ccc(C)cc3c2s1)Cc1ccccc1,-106.1*,11.2µM*,u,u
CC(=O)N1CCOc2cc(S(=O)(=O)NCc3ccc(C)cc3)c(Cl)cc21,-30.7,x,-23.5%[46.1 µM],38.8%
CCOc1ccc(OCC(=O)Nc2ccccc2N2CCCC2)cc1,-19.9,-28.1%,u,u
Cc1ccc2cc(CN(Cc3cccs3)Cc3nnnn3CC3CCCO3)c(=O)[nH]c2c1C (centres undefined),-13.4,u,-23.9%,13.4%
CSC1=NCCN1C(=O)c1ccc(S(=O)(=O)N2CCCC2)cc1,-24.4,x,x,-20.9%
CN(C)S(=O)(=O)c1ccc2c(c1)c(=O)c(C(=O)N1CCOCC1)cn2C,-2.9,1.4%,x,-4.6%
Cc1ccccc1/C=C/C(=O)c1ccc([N+](=O)[O-])o1,-103.0*,x,x,22.4µM*
O=C(NCc1cccc(Cl)c1)c1cccc2c(-c3cccnc3)coc12,-22.5,x,x,u
Cn1c(=O)c(C(=O)CCl)c(N)n(Cc2ccccc2)c1=O,25.6,-15.8%,-8.2%,u
CC1CCN(C(=O)Cn2cc(SCC(=O)Nc3ccccc3C(F)(F)F)c3ccccc32)CC1,-64.4*,x,-16.2%[46.1 µM],u
CCOC(=O)c1[nH]c(CSc2nnc(-c3ccc(OC)cc3)o2)c(C(=O)OCC)c1C,-14.6,-0.9%,-24.7%,-16.8%
SMILES,HCMV antiviral,Marburg entry inh,Lassa entry inh,FMDV antiviral
CCOc1ccc(C(c2c(NC(=O)c3ccccc3)sc(C)c2C)N2CCN(CCO)CC2)cc1 (centres undefined),-35.9,8.91µM*,u,-7.7%
C=CCn1c(O)c(C=NCCN(C)C)c(=O)[nH]c1=O,62.9,5.4%,6.1%,0.0%
Cc1ccc2cc(CN(CC3CCCO3)C(=S)Nc3ccccc3)c(=O)[nH]c2c1C (centres undefined),-61.8*,u,u,-23.4%
COc1cccc(NC(=O)c2oc3ccc(S(=O)(=O)N4CCCCCC4)cc3c2C)c1,-20.5,x,-9.6%[46.1 µM],-20.8%
O=C1c2ccccc2C(=O)c2cc(N3CCCCC3)ccc21,-17.9,3.98µM*,3.16µM*,10µM*
Cc1cccc(CN2CCc3c(OCC(=O)N4CCCc5ccccc54)cccc3C2=O)c1,-19.9,u,4.47µM*,u
O=c1c(Cl)c(N2CCN(c3ccc(F)cc3)CC2)cnn1C12CC3CC(CC(C3)C1)C2,-62.6*,u,-44.8%,u
CC1CCCN(Cc2cn3c(-c4cccc(Br)c4)nnc3s2)C1 (centres undefined),8.4,x,6.6%[46.1 µM],-18.8%
Cc1cc(=O)c2cc(Cl)ccc2[nH]1,-63.4*,x,x,-22.6%
O=C(N/N=C/c1cccnc1)c1ccccc1,u,x,x,0.0%
CC(C)(C)c1cc(C(=O)N/N=C/c2ccccc2O)n(-c2ccccc2)n1,-97.4*,u,u,-20.1%
COCc1cccc(-c2csc(C(O)c3ccc(OC)cc3)n2)c1 (centres undefined),8.2,x,x,-15.5%
CC(C)c1ccccc1OCC(=O)NCC(c1cccs1)N1CCOCC1 (centres undefined),-15.4,u,-19.6%,31.6µM*
CCCCCc1c(-c2ccc(F)cc2)ncn1CCc1ccccc1OC,-28.3,x,x,u
CCOC(=O)c1ccc(NC(=O)c2nc(SCc3ccccc3F)ncc2Cl)cc1,22.5,7.4%[46.1 µM],4.9%[46.1 µM],-17.3%
COc1ccc(N2CCN(C(=O)CSc3ccc(C)cc3)CC2)cc1,-4.5,19.9%[14.2 µM],13.6%,6.6%
CCCOc1ccccc1C1CC(=O)Nc2cc3c(cc21)OCCO3 (centres undefined),x,2.82µM*,u,22.4µM*
C=CCn1c(O)c(C(CC)=Nc2ccc3c(c2)CCC3)c(=O)[nH]c1=O,49.8,9.4%,0.891µM*,u
COc1cc(/C=C/C(=O)OCC(=O)Nc2ccccc2Cl)cc(OC)c1OC,-2.3,-20.0%[46.1 µM],-3.2%[46.1 µM],-17.4%
COc1cc2c(cc1OC)C1C/C(=N\O)C(CC(C)C)CN1CC2 (centres undefined),-3.0,-23.3%,-9.9%,-41.1%
Cc1ccc(S(=O)(=O)N2CCC(c3nnc(-c4cccc(C)c4)o3)CC2)cc1,-92.5*,-3.9%[46.1 µM],-22.8%[46.1 µM],3.0%
CCOc1cc(/C=C2\CN(C)C/C(=C\c3ccc(O)c(OCC)c3)C2=O)ccc1O,-100.0*,u,u,17.8µM*
CC(=O)N(C)c1ccc(NC(=S)Nc2cccc3ccccc23)cc1,-71.3*,u,-1.5%,-10.2%
CCCSc1ccc2nc(-c3ccccc3)cn2c1,-63.8*,u,2.24µM*,2.24µM*
CCn1cc(C(=O)O)c(=O)c2cc(F)c(N3CCN(C(=S)NC(=O)c4ccccc4C)CC3)cc21,-18.8,-15.2%[46.1 µM],10.6%,-20.9%
SMILES,HCMV antiviral,Marburg entry inh,Lassa entry inh,FMDV antiviral
CCOc1ccc(NC(=O)c2cc3c(C)nn(-c4ccccc4)c3s2)cc1,-65.6*,12.4%[46.1 µM],-1.9%[46.1 µM],u
COc1ccc(C(=O)C/C(=C\C(=O)c2ccc(C)cc2)c2ccccc2)cc1,-97.9*,u,u,-15.4%
O=C(c1ccc(Cl)cc1)C1CCCN(Cc2cccc3cnccc23)C1 (centres undefined),-61.9*,x,x,u
Cc1cccc(N=C2NC(=O)C(CO)(CO)S2)c1,0.8,20.7%,u,-0.9%
C[C@H](NC(=O)c1nc[nH]c1C(=O)N1CCN(C(=O)OC(C)(C)C)CC1)C(=O)OC(C)(C)C,0.6,x,x,-1.5%
Oc1ccc(NCc2cccc(OCc3ccccc3)c2)cc1,-35.8,x,x,9.8%
CN(C)S(=O)(=O)c1ccc(N2CCCC2)c(C(=O)Nc2nccs2)c1,-10.4,x,x,-23.3%
